For 26 compounds, outcome and AC50 results are on record in PubChem BioAssay (EPA / NIEHS).

The structures appear in SMILES notation. Where a structure was tested more than once in an assay, its records may differ in their call. Activity calls are given as the source filed them. Rule for the calls: active = hit-call score of the fitted dose curve at least 0.9, where 1 is the maximum; inactive = score below 0.9.

The test can be described thus: CCTE_Shafer_MEA_dev_network_spike_peak: CCTE's Neural Network Formation Assay for Mean Number of Electrodes in Network Spike, Shafer Lab (AID 2284049). The method, then: CCTE_Shafer_MEA_dev assay is conducted using Axion Biosystems 48 well microelectrode array (MEA) plates and Maestro recording system. Each well of the MEA plate contains a grid of 16 microelectrodes embedded in the culture surface. Electrically active cells, such as neurons, can be cultured over the electrodes, and electrical activity in these cells can be recorded extracellularly. The spontaneous firing of neurons is captured from each electrode on a microsecond timescale providing both temporally and spatially precise data. […] The CCTE_Shafer_MEA_dev assay uses primary cultures of rat cortical neurons. Recordings are made on days post-plating 5, 7, 9 and 12. As these cultures mature over time, neural networks develop functional activity and form cohesive networks in which electrical activity can be highly coordinated. CCTE_Shafer_MEA_dev_network_spike_peak is 1 of 19 assay components of the CCTE_Shafer_MEA_dev assay. It measures the average number of electrodes participating at the peak of a network spike (the peak of a temporally-clustered group of action potential firing across multiple electrodes) during a recording in a microelectrode array (MEA) using Axion Biosystems Maestro 768 channel amplifier with the AxIS adaptive spike detector. To collapse across multiple recordings made on days post-plating 5, 7, 9 and 12, the trapezoidal area-under-the-curve of the component is calculated.Data from the assay component CCTE_Shafer_MEA_dev_network_spike_peak was analyzed into 1 assay endpoint. This assay endpoint, CCTE_Shafer_MEA_dev_network_spike_peak, was analyzed in the negative analysis fitting direction relative to DMSO as the negative control and baseline of activity. Using a type of functional reporter, gain or loss-of-signal activity can be used to understand electrical activity.
On the day prior to culture, each well was coated thoroughly with 150 uL of 0.05% polyethyleneimine (PEI, Sigma Cat P3143) in 50 mM HEPES (Sigma Cat H7523) at a pH of 8. The plate was incubated at 37C for one hour. PEI was rinsed out with 500 uL of sterile water three times. Plates were stored at 4C until the day of culture. This culture was plated at a seeding density of 1.5 x 10^5 cells/well on a 48-well MEA plate, prepared as described above. Cells were administered via a 25 uL media/laminin ([…]; Sigma Cat L2020-1MG) drop directly onto the microelectrode array, as adding the cells with the laminin results in better attachment than pre-coating with laminin. After 2 hours, an additional 475 uL of cortical media was added and the cells returned to the incubator. Exposure starts at day 0 of plating and is continued over twelve days of network development until the experiment is terminated. Cells are fed with fresh medium on DIV 5 and 9, following the recordings on those days. The entire volume of media in the well is exchanged and any vehicle or compound treatment is renewed. Complete details are found in OP-NHEERL/ISTD/SBB/TJS/2015-03-r0 (available on request, email shafer.tim@epa.gov). Measurement of the electrical activity is non-invasive, and recordings can be made from the same plate over multiple different days of the culture. In cortical neurons, this allows for the measurement of extracellular action potentials over the period during which networks form in the MEA plate.
Take `O=C(O)CCC(F)(F)C(F)(F)C(F)(F)C(F)(F)C(F)(F)F`: the compound was called inactive.

In the case of `COC(=O)C(F)(F)C(F)(F)C(F)(F)F`, the outcome was inactive.

In the case of `CC(=O)Nc1ccc(O)cc1`, the result was inactive.

Regarding `NC(C(F)(F)F)C(F)(F)F`, the result was inactive.

Regarding `CC(C)c1c(C(=O)Nc2ccccc2)c(-c2ccccc2)c(-c2ccc(F)cc2)n1CC[C@@H](O)C[C@@H](O)CC(=O)O`, the concentration at half-maximal activity (AC50) was 0.00641 µM (active).

`C=CC(F)(F)C(F)(F)C(F)(F)C(F)(F)F`: the call was inactive.

Consider `O=C(O)C(F)(F)OC(F)(F)C(F)(F)OC(F)(F)C(F)(F)OC(F)(F)C(F)(F)C(F)(F)C(F)(F)F`, for which the compound was classed as inactive.

Consider `O=C(F)C(F)(F)C(F)(F)C(F)(F)C(F)F`, for which the call was inactive.

As for `O=C(F)C(F)(F)C(F)(F)C(F)(F)C(=O)F`, the call was inactive.

Regarding `FCOC(C(F)(F)F)C(F)(F)F`, the outcome was inactive.

Take `OCC(F)(F)C(F)(F)C(F)(F)C(F)(F)C(F)(F)C(F)(F)C(F)(F)C(F)(F)C(F)(F)C(F)(F)C(F)(F)F`: the result was inactive and the half-maximal activity concentration (AC50) is 8.24 µM (active).

With `CN(Cc1cnc2nc(N)nc(N)c2n1)c1ccc(C(=O)N[C@@H](CCC(=O)O)C(=O)O)cc1`, the AC50 was 0.0279 µM (active).

Turning to `CN(CCO)S(=O)(=O)C(F)(F)C(F)(F)C(F)(F)C(F)(F)C(F)(F)C(F)(F)C(F)(F)C(F)(F)F`, the call was inactive.

In the case of `O=P(O)(O)CCC(F)(F)C(F)(F)C(F)(F)C(F)(F)C(F)(F)C(F)(F)C(F)(F)C(F)(F)F`, the AC50 was 4.22 µM (active).

For `FC(F)=C(F)C(F)(F)C(F)(F)C(F)(F)C(F)F`, the compound was called inactive.

As to `O=C(OC(=O)C(F)(F)C(F)(F)F)C(F)(F)C(F)(F)F`, the compound was called inactive.

`O=C(C=C(O)C(F)(F)F)C(F)(F)F`: the result was inactive.

With `COC(=O)C(F)(F)C(F)(F)C(F)(F)C(F)(F)C(F)(F)F`, the call was inactive.

Regarding `O=C(CC(=O)C(F)(F)C(F)(F)C(F)(F)F)c1cccs1`, the AC50 was 7.42 µM (active).

On to `O=P(O)(O)CCC(F)(F)C(F)(F)C(F)(F)C(F)(F)C(F)(F)C(F)(F)F`, for which the result was inactive.

As to `O=C1NS(=O)(=O)c2ccccc21`, the outcome was inactive.

Take `O=CC(F)(F)C(F)(F)C(F)(F)C(F)F`: the call was inactive.

In the case of `Nc1ccn([C@@H]2O[C@H](CO)[C@@H](O)C2O)c(=O)n1` (some centres not stated), the AC50 was 0.329 µM (active).

As for `O=CC(F)(F)C(F)(F)C(F)(F)F`, the call was inactive.

As to `O=C(CCCN1CCC(O)(c2ccc(Cl)cc2)CC1)c1ccc(F)cc1`, the AC50 is 2.02 µM (active).

As to `CN(C)CCOC(c1ccccc1)c1ccccc1`, the AC50 is 10 µM (active).
